# Results as given in PubChem BioAssay AID1159580 (chemical genetic matrix, 2015).
# Out of some 5,500 compounds screened, about 2,000 (36%) were called active. Not shown: some 18% with an inconclusive outcome. The list shows a part of the results. Values without a mark were called inactive. Rule as the data show it: active = normalized growth mostly below about 0.91 (no sharp cut-off); inconclusive = no clear call, values can overlap the other calls; inactive = mostly above about 0.92.
# Experiment: chemical genetic growth profiling, strain panel (AID 1159580);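 also: tested at 20 µM; growth read once vehicle control cultures reached saturation at 30 °C; 1 = growth at the plate median or of vehicle wells; lower values mean less growth of the strain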
# Settings: S. cerevisiae deletion strains, growth OD
structure (smiles),measurement,setting,value
CC1OC(O[C@H]2/C=C/C=C/C=C/C=C/C=C/C=C/C=C/[C@H](C)[C@@H](O)[C@@H](C)[C@H](C)OC(=O)CC(O)CC(O)CCC(O)C(O)CC(O)C[C@]3(O)C[C@H](O)C(C(=O)O)C(C2)O3)C(O)[C@H](N)C1O (some centres not stated),normalized growth,"locus YJR066W, strain TOR1, active compounds read low",1.01
same,normalized growth,"locus YJR075W, strain HOC1, active compounds read low",1.03
same,normalized growth,"locus YKL009W, strain mrt4, active compounds read low",0.963
same,normalized growth,"locus YKL068W, active compounds read low",0.997
same,normalized growth,"locus YKL085W, strain MDH1 (second series), active compounds read low",1
same,normalized growth,"locus YKL085W, strain MDH1, active compounds read low",1
same,normalized growth,"locus YKL160W, strain elf1, active compounds read low",0.975
same,normalized growth,"locus YKR001C, strain vps1, active compounds read low",1.04
same,normalized growth,"locus YKR026C, strain gcn3, active compounds read low",0.0616 (active)
same,normalized growth,"locus YKR091W, strain srl3, active compounds read low",1.01
same,normalized growth,"locus YLL001W, strain dnm1, active compounds read low",0.0851 (active)
same,normalized growth,"locus YLL026W, active compounds read low",0.0668 (active)
same,normalized growth,"locus YLL041C, strain sdh2, active compounds read low",0.0791 (active)
same,normalized growth,"locus YLR027C, strain aat2, active compounds read low",0.0727 (active)
same,normalized growth,"locus YLR039C, strain RIC1, active compounds read low",1.07
same,normalized growth,"locus YLR058C, strain SHM2, active compounds read low",0.984
same,normalized growth,"locus YLR102C, strain apc9, active compounds read low",1.02
same,normalized growth,"locus YLR113W, strain HOG1, active compounds read low",0.125 (active)
same,normalized growth,"locus YLR221C, strain rsa3, active compounds read low",0.342 (active)
same,normalized growth,"locus YLR258W, strain gsy2, active compounds read low",0.981
same,normalized growth,"locus YLR262C, strain YPT6 (second series), active compounds read low",0.936
same,normalized growth,"locus YLR262C, strain YPT6, active compounds read low",1.07
same,normalized growth,"locus YLR268W, strain sec22, active compounds read low",1.06
same,normalized growth,"locus YLR320W, strain mms22, active compounds read low",0.917
same,normalized growth,"locus YLR330W, strain CHS5, active compounds read low",1.02
same,normalized growth,"locus YLR342W, strain FKS1 (second series), active compounds read low",1.04
same,normalized growth,"locus YLR342W, strain FKS1, active compounds read low",0.807 (active)
same,normalized growth,"locus YLR357W, strain rsc2, active compounds read low",0.123 (active)
same,normalized growth,"locus YLR370C, strain arc18, active compounds read low",0.112 (active)
same,normalized growth,"locus YLR371W, strain rom2, active compounds read low",1.03
same,normalized growth,"locus YLR384C, strain iki3, active compounds read low",0.754 (active)
same,normalized growth,"locus YLR418C, strain cdc73, active compounds read low",0.973
same,normalized growth,"locus YML016C, strain PPZ1, active compounds read low",0.986
same,normalized growth,"locus YML032C, strain rad52, active compounds read low",0.996
same,normalized growth,"locus YML120C, strain ndi1, active compounds read low",0.0569 (active)
same,normalized growth,"locus YML124C, strain tub3, active compounds read low",1.01
same,normalized growth,"locus YMR058W, strain fet3, active compounds read low",0.0612 (active)
same,normalized growth,"locus YMR078C, strain ctf18, active compounds read low",1.02
same,normalized growth,"locus YMR125W, strain sto1, active compounds read low",0.0674 (active)
same,normalized growth,"locus YMR129W, active compounds read low",0.0583 (active)
same,normalized growth,"locus YMR205C, strain PFK2, active compounds read low",0.105 (active)
same,normalized growth,"locus YMR223W, strain ubp8, active compounds read low",0.992
same,normalized growth,"locus YMR231W, strain pep5, active compounds read low",0.881 (active)
same,normalized growth,"locus YMR263W, strain SAP30, active compounds read low",1
same,normalized growth,"locus YMR307W, strain GAS1, active compounds read low",0.768
same,normalized growth,"locus YNL067W, strain RPL9B, active compounds read low",0.982
same,normalized growth,"locus YNL071W, strain lat1, active compounds read low",0.252 (active)
same,normalized growth,"locus YNL153C, strain GIM3, active compounds read low",0.994
same,normalized growth,"locus YNL183C, strain NPR1, active compounds read low",0.994
same,normalized growth,"locus YNL209W, strain ssb2, active compounds read low",0.993
same,normalized growth,"locus YNL233W, strain BNI4, active compounds read low",0.982
same,normalized growth,"locus YNL248C, strain rpa49, active compounds read low",0.0699 (active)
same,normalized growth,"locus YNL250W, strain rad50, active compounds read low",1
same,normalized growth,"locus YNL271C, strain bni1, active compounds read low",1.01
same,normalized growth,"locus YNL298W, strain CLA4, active compounds read low",1.01
same,normalized growth,"locus YNL307C, strain MCK1, active compounds read low",1.03
same,normalized growth,"locus YNL322C, strain KRE1 (second series), active compounds read low",0.092 (active)
same,normalized growth,"locus YNR049C, strain mso1, active compounds read low",0.991
same,normalized growth,"locus YNR052C, strain pop2, active compounds read low",0.983
same,normalized growth,"locus YOL012C, strain htz1",0.984
same,normalized growth,"locus YOL147C, strain pex11, active compounds read low",1.01
same,normalized growth,"locus YOR001W, strain rrp6, active compounds read low",0.0632 (active)
same,normalized growth,"locus YOR061W, strain CKA2, active compounds read low",1.01
same,normalized growth,"locus YOR069W, strain VPS5, active compounds read low",0.994
same,normalized growth,"locus YOR070C, strain gyp1, active compounds read low",0.971
same,normalized growth,"locus YOR080W, strain dia2, active compounds read low",0.389 (active)
same,normalized growth,"locus YOR083W, strain WHI5, active compounds read low",0.956
same,normalized growth,"locus YOR106W, strain vam3, active compounds read low",0.983
same,normalized growth,"locus YOR136W, strain idh2, active compounds read low",1.02
same,normalized growth,"locus YOR144C, strain elg1, active compounds read low",1.01
same,normalized growth,"locus YOR184W, strain ser1, active compounds read low",1
same,normalized growth,"locus YOR231W, strain MKK1, active compounds read low",0.109 (active)
same,normalized growth,"locus YOR265W, strain rbl2, active compounds read low",0.987
same,normalized growth,"locus YOR270C, strain vph1, active compounds read low",0.792
same,normalized growth,"locus YOR290C, strain snf2, active compounds read low",0.0611 (active)
same,normalized growth,"locus YOR316C, strain cot1, active compounds read low",1.02
same,normalized growth,"locus YPL051W, strain arl3, active compounds read low",1
same,normalized growth,"locus YPL078C, strain atp4, active compounds read low",0.157 (active)
same,normalized growth,"locus YPL106C, strain sse1, active compounds read low",0.319 (active)
same,normalized growth,"locus YPL240C, strain hsp82, active compounds read low",0.108 (active)
same,normalized growth,"locus YPL241C, strain CIN2, active compounds read low",1.01
same,normalized growth,"locus YPL256C, strain CLN2, active compounds read low",0.122 (active)
same,normalized growth,"locus YPR119W, strain clb2, active compounds read low",1.01
same,normalized growth,"locus YPR141C, strain kar3, active compounds read low",1.01
same,normalized growth,"locus YPR163C, strain tif3, active compounds read low",1.03
same,normalized growth,"locus YPR167C, strain met16, active compounds read low",1.03
same,normalized growth,"strain wtn01, active compounds read low",1.07
